Screening results as filed in PubChem BioAssay.
This is one part of a sample in which hits are shown more often than they occur.
S1P2 blocker: human S1P2 receptor antagonists, primary screen, cell-based. Sphingosine 1-phosphate receptor 2 (Homo sapiens), O95136. cell-based S1P2 antagonist assay, inhibition at 5 uM. inhibition, % at 5 µM. 0.21% of 97,000 active. AID 736, 2007; in the data active means inhibition above about 45%;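 further: CRE beta-lactamase reporter cells expressing human S1P2 stimulated with S1P; 0% = agonist at EC80 alone and 100% = agonist plus reference antagonist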
Target sequence (O95136 whole entry, looked up): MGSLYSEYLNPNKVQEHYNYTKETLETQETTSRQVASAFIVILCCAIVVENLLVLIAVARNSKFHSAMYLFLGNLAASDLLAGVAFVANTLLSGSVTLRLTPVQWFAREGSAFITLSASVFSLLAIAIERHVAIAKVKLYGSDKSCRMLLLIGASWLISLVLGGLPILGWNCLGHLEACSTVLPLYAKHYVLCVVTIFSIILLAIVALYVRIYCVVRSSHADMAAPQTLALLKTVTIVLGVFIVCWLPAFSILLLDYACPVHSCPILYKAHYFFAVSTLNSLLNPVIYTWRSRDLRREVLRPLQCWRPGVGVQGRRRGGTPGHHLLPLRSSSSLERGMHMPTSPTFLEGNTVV
S1P2 agonist: S1P2 receptor agonists, primary screen, cell-based; S1P2-expressing cell line, agonist reporter read-out; AID 729, 2007; 0.46% of 97,000 active; Sphingosine 1-phosphate receptor 2 (Homo sapiens), O95136; activation, % at 4.5 µM; in the data active means activation above about 16%;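 further: 0% = vehicle low control and 100% = maximal reference agonist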
GALR2 antag: GALR2 antagonists in receptor-expressing cells, primary screen; Galanin receptor type 2 (Homo sapiens), O43603; antagonist mode; inhibition, % at 4 µM; 0.39% of 140,000 active; AID 828, 2007; in the data active means inhibition above about 27%;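 further: cells stimulated with galanin 1-16 at roughly its EC80; 0% = agonist challenge control and 100% = basal control without agonist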
PostGolgi ctrl: growth inhibition of yeast control strain, primary screen, counter-screen for post-Golgi transport modulator project; efflux-deficient yeast background strain, growth absorbance A615, 16 h; inhibition, % at 10 µM; 5% of 98,000 active; AID 738, 2007
PostGolgi yeast: phenotypic screen on post-Golgi transport, primary screen; AID 739, 2007; 0.9% of 98,000 active; inhibition, % at 10 µM; post-Golgi transport phenotypic cell assay;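 further: yeast cells grown in 1536-well plates; yeast grown about 18 h at 30C before absorbance read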
GALR2 ag: GALR2 receptor agonists, primary screen, cell-based; 0.48% of 140,000 active; activation, % (no concentration beside the values); GALR2-expressing cells, agonist activation read-out; in the data active means activation above about 5%, passing the limit was not always enough;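 further: 0% = vehicle buffer wells and 100% = reference agonist at full effect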
Active calls of the source: *. Unless noted, no stated cut-off is given here; in the data, active means inhibition above about 30%; inactive means the rest.

`COc1ccc(S(=O)(=O)NC(CC(=O)NCc2ccco2)C(C)C)cc1` (configuration not stated) gave S1P2 blocker 14, S1P2 agonist -6, GALR2 antag 5, PostGolgi ctrl 38*, PostGolgi yeast 0 and GALR2 ag -3.
Screening O=C(O)CCCCCNc1ccc2nsnc2c1[N+](=O)[O-] returned GALR2 antag -9 and GALR2 ag 2.
For COc1ccc(-c2nn(CC(=O)Nc3ccc(Cl)c(Cl)c3)c(=O)c3ccccc23)cc1 the results were S1P2 blocker 6, S1P2 agonist -9, GALR2 antag 4, PostGolgi ctrl 32*, PostGolgi yeast 7 and GALR2 ag 0.
Cc1cccc(C(=O)c2c[nH]cc2-c2ccccc2)c1 was read as GALR2 antag 7 and GALR2 ag 0.
`Cc1ccc(NC(=O)NCCCc2ccccc2)cc1` gave S1P2 blocker 3, S1P2 agonist -7, GALR2 antag -21, PostGolgi ctrl 9, PostGolgi yeast -3 and GALR2 ag -1.
For CC(=O)OCCCNc1cc(Sc2nc3ccccc3s2)c2nonc2c1[N+](=O)[O-] the results were S1P2 blocker 5, S1P2 agonist -1, GALR2 antag -4, PostGolgi ctrl 43*, PostGolgi yeast -2 and GALR2 ag -1.
CC(=O)Nc1nc(S(=O)(=O)c2ccc(C)cc2)c(Cl)s1 was read as S1P2 blocker -2, S1P2 agonist -2, GALR2 antag -9, PostGolgi ctrl 17, PostGolgi yeast 4 and GALR2 ag -1.
Screening CC(c1ccccc1)N1CCn2c(nc3cc(NC(=O)NC4CCCCC4)ccc32)C1 (configuration not stated) returned S1P2 blocker -6, S1P2 agonist -2, GALR2 antag 18, PostGolgi ctrl 6, PostGolgi yeast -3 and GALR2 ag -1.
O=C(CSc1nc2ccccc2c(=O)n1-c1ccc(F)cc1F)Nc1ccc2c(c1)CCC2 was read as GALR2 antag 20 and GALR2 ag 0.
For Cc1ccc(C(=O)OCC(=O)c2c[nH]c3ccccc23)cc1S(=O)(=O)N1CCCCC1 the results were GALR2 antag 11 and GALR2 ag -1.
`CCCN1Cc2cccc(C(=O)Nc3ccc4c(c3)OCCO4)c2C1=O` gave S1P2 blocker 1, S1P2 agonist 0, GALR2 antag 10, PostGolgi ctrl 36*, PostGolgi yeast 11 and GALR2 ag 0.
For O=C(c1cc(-c2ccc(Cl)cc2)n(-c2cc(Cl)ccc2Cl)n1)N1CCOCC1 the results were S1P2 blocker 21, S1P2 agonist -1, GALR2 antag 8, PostGolgi ctrl 43*, PostGolgi yeast 5 and GALR2 ag -1.
`COc1ccc(Cn2c(-c3ccc(C)cc3)c[n+]3ccccc23)cc1` gave GALR2 antag -1 and GALR2 ag -1.
`O=C(c1cc(Cl)ccc1[N+](=O)[O-])N1CCc2ccccc2C1` gave GALR2 antag 19 and GALR2 ag -1.
`COc1cc(/C=N/NC(=O)c2cnn3c(C)cc(-c4ccccc4)nc23)ccc1O` gave S1P2 blocker -44, S1P2 agonist 10, GALR2 antag -10, PostGolgi ctrl 34*, PostGolgi yeast -1 and GALR2 ag 1.
`COc1ccc(C(=O)NC(C(=O)NCC(=O)Nc2c(C)cccc2C)C(C)C)cc1` (configuration not stated) gave GALR2 antag 3 and GALR2 ag 0.
O=C(c1noc2c1CCCC2)N1CCCCC1 was read as GALR2 antag -1, PostGolgi ctrl 0, PostGolgi yeast 4 and GALR2 ag 0.
Screening COc1ccc(CNC(=O)c2cc(-c3ccc(OC)c(OC)c3)on2)cc1 returned S1P2 blocker 2, S1P2 agonist -3, GALR2 antag 3, PostGolgi ctrl 13, PostGolgi yeast 9 and GALR2 ag 0.
NCCc1nnc(SCc2c(F)cccc2Cl)o1 was read as S1P2 blocker -8, S1P2 agonist -3, GALR2 antag 17, PostGolgi ctrl -1, PostGolgi yeast -3 and GALR2 ag -4.
For CC1CCN(c2nc3c(c(=O)n(C)c(=O)n3C)n2CCSc2nc3ccccc3s2)CC1 the results were S1P2 blocker 18, S1P2 agonist -1, GALR2 antag -10, PostGolgi ctrl 36*, PostGolgi yeast 16 and GALR2 ag 0.
O=C(NNC(=S)Nc1ccc(Cl)cc1Cl)c1ccc(N2CCOCC2)c([N+](=O)[O-])c1 was read as GALR2 antag 0 and GALR2 ag -1.
`O=C(NCc1ccc2c(c1)OCO2)c1ccc(CS(=O)(=O)c2cccc(C(F)(F)F)c2)o1` gave S1P2 blocker -2, S1P2 agonist -5, GALR2 antag 10, PostGolgi ctrl 27, PostGolgi yeast 96* and GALR2 ag -4.
`Cc1cccn2c(=O)c3cc(C(=O)NC4CCCC4)c(=N)n(C4CCCC4)c3nc12` gave GALR2 antag 0, PostGolgi ctrl 9, PostGolgi yeast -3 and GALR2 ag 5.0*.
Cc1onc(-c2ccccc2Cl)c1C(=O)Nc1sc2c(c1C#N)CCC2 was read as S1P2 blocker -26, S1P2 agonist -6, GALR2 antag 12, PostGolgi ctrl 30*, PostGolgi yeast -10 and GALR2 ag -2.
For Cc1cc(C(=O)Cn2nnc(-c3ccc(Cl)cc3)n2)c(C)n1CC1CCCO1 (configuration not stated) the results were S1P2 blocker 18, S1P2 agonist -6, GALR2 antag -11, PostGolgi ctrl 33*, PostGolgi yeast 22 and GALR2 ag -1.
For CCSc1nnc(NC(=O)[C@@H](NC(=O)c2ccc(C(C)(C)C)cc2)C(C)C)s1 the results were GALR2 antag -2 and GALR2 ag -1.
For CCN(CC)S(=O)(=O)c1ccc(N/N=C/c2ccc(OC)c(OC)c2OC)nc1 the results were GALR2 antag 1 and GALR2 ag -1.
For C=CCSc1cc(C)nc2c(-c3ccc(Cl)cc3)c(C)nn12 the results were S1P2 blocker -35, S1P2 agonist 23*, GALR2 antag -9, PostGolgi ctrl 13, PostGolgi yeast -7 and GALR2 ag 0.
COc1ccc(S(=O)(=O)n2nc(-c3cc(OC)c(OC)c(OC)c3)cc2N)cc1OC was read as GALR2 antag 9, PostGolgi ctrl 5, PostGolgi yeast 6 and GALR2 ag 0.
COc1cc(NS(=O)(=O)c2ccc(NC(C)=O)cc2)nc(OC)n1 was read as S1P2 blocker -29, S1P2 agonist -2, GALR2 antag -14, PostGolgi ctrl 21, PostGolgi yeast 4 and GALR2 ag -1.
Screening O=C(COC(=O)c1ccccc1[N+](=O)[O-])c1ccc(C2CCCCC2)cc1 returned S1P2 blocker 1, S1P2 agonist -2, GALR2 antag 3, PostGolgi ctrl 34*, PostGolgi yeast -7 and GALR2 ag 1.
`Cc1c(NC2=C(Cl)C(=O)N(c3ccccc3)C2=O)c(=O)n(-c2ccccc2)n1C` gave S1P2 blocker 21, S1P2 agonist -1, GALR2 antag 7, PostGolgi ctrl 31*, PostGolgi yeast 7 and GALR2 ag 0.
